Assay results taken from PubChem BioAssay (NCATS).
Several values for one entry are separate records, joined by “and”; a condition that tells them apart may be missing. Equal entries are not always repeated. Results filed as inconclusive are left out. Activity calls are given as the source filed them. Unless noted, calls follow the shape of the dose curve; as a rule, active = well fitted curve in the direction sought with a large enough effect; inconclusive = small, poorly fitted or top-dose-only effect, or another doubt; inactive = no such curve, though single readings can be large; an effect the other way counts as inactive or inconclusive.

Key:
[1] = Cell Viability - MRC5 (AID 434; calls by dose curve;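 also: potency is read from the fitted curve at half-maximal effect; cells exposed to compound for 40 hours at 37 °C; potency reflects cytotoxicity seen as loss of intracellular ATP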); details: MRC5 lung fibroblast viability, qHTS
Method in brief: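 Decrease in intracellular ATP, quantified by luciferase light output, reflects compound toxicity toward MRC5 cells exposed for 40 hr in complete culture medium. Concentration-response curves, scaled between DMSO and 100 uM tamoxifen, gave AC50 values.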

[2] = target: Mitogen-activated protein kinase 10 (Mus musculus) (UniProt Q61831); assay: JNK3 AlphaScreen Assay (AID 530; active = well fitted curve in either direction with a large enough effect, not every such curve was filed as active;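 also: kinase came from lysate of stimulated human HepG2 cells; signal reports phosphorylation of biotinylated GST-cJun 1-79 at Ser73 with 10 µM ATP; % is scaled to controls: 0 for no effect and ±100 for the full control effect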); details: JNK3 lysate, c-Jun phosphorylation; series mostly up to 57.1 µM
Method in brief: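 Biotinylated GST-cJun(1-79) served as substrate for JNK3 in HepG2 lysates stimulated with IL-1beta and TNF-alpha. ATP was 10 uM final, pH 7.6. Ser73 phosphorylation was quantified by AlphaScreen (680 nm excitation).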

[3] = Cellular Toxicity (caspase-3) HUV-EC-C (AID 656); details: HUV-EC-C cells, caspase-3 activation (apoptosis), vehicle = 0, 100 µM tamoxifen = 100%; series mostly up to 92.2 µM;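 also: 0% = DMSO basal and 100% = 100 µM tamoxifen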
Method in brief: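 Luminescent Caspase-Glo 3/7 readout after 16 h, 37 °C compound exposure of HUV-EC-C endothelial cells, 1000 per well, complete medium. AC50 derived by Hill fitting, with DMSO as baseline and 100 uM tamoxifen as full activation.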

[4] = Cellular Toxicity (caspase-3) SK-N-SH (AID 661); details: SK-N-SH caspase-3 activation, qHTS; series mostly up to 91.7 µM;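 also: cells exposed to compound for 16 hours; 0% = DMSO basal and 100% = 10 µM staurosporine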
Method in brief: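 Luminescent Caspase-Glo 3/7 read-out after 16 hr compound exposure of SK-N-SH neuroblastoma cells at 37 °C. Signal increase normalized to DMSO (basal) and 10 uM staurosporine (100%); AC50 from Hill equation fits of qHTS concentration-response data.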

[5] = MultiTox-Fluor Cytotoxicity Assay - LYMP1-002 - Dead Cells (AID 960); details: LYMP1-002 lymphoblastoid cells, dead-cell protease fluorescence; series mostly up to 46.1 µM;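 also: 0% = DMSO and 100% = tetraoctylammonium bromide; nearly all actives have a fitted effect of over 60% in size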
Method in brief: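 Readout: fluorescence at 485/520 from cell-impermeant bis-AAF-R110 cleaved by proteases leaking from damaged cells. LYMP1-002 lymphoblastoid line, 16 hr compound treatment at 37 C, concentration-response in qHTS format; Hill-equation AC50 values.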

[6] = MultiTox-Fluor Cytotoxicity Assay - LYMP1-003 - Live Cells (AID 962); details: LYMP1-003 lymphoblastoid cells, MultiTox-Fluor live-cell protease fluorescence; series mostly up to 92.2 µM;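 also: cells exposed to compound for 16 hours at 37 °C; 0% = DMSO only and full loss = 92 µM tetraoctylammonium bromide; cytotoxic hits lower the live-cell protease signal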
Method in brief: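 Readout: live-cell fluorescence (Ex/Em=405/510) from GF-AFC cleavage after 60 min MultiTox-Fluor reagent at room temperature. Lymphoblastoid LYMP1-003 cells, 16 hr compound treatment, 37 C. Concentration-response fitted to standard Hill equation for AC50.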

[7] = Cell Viability - LYMP2-005 (AID 967); details: LYMP2-005 lymphoblastoid cell viability; series mostly up to 92.2 µM;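 also: plate controls were DMSO only for no effect and 92 µM tetraoctylammonium bromide control for full effect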
Method in brief: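 LYMP2-005 human lymphoblastoid cells (2500/well) were treated with compounds for 24 h at 37 C. Intracellular ATP was then measured by CellTiter-Glo luminescence after 30 min at room temperature. AC50 values came from Hill-equation fits of qHTS concentration-response data.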

[8] = Cell Viability - LYMP2-021 (AID 974); details: LYMP2-021 lymphoblastoid cells viability; series mostly up to 92.2 µM;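 also: compound exposure lasts 24 hours at 37 °C; % is scaled to controls: 0 for no effect and ±100 for the full control effect; nearly all actives have a fitted effect of over 55% in size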
Method in brief: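 ATP luminescence (CellTiter-Glo, 30 min RT) after 24 h compound exposure at 37 C; 2500 human lymphoblastoid cells/well, 5 h settle beforehand. Cytotoxicity = concentration-dependent ATP drop, AC50 by Hill fit.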

[9] = Cell Viability - LYMP2-023 (AID 975); details: LYMP2-023 lymphoblastoid cell viability; series mostly up to 92.2 µM;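 also: cellular ATP measured by luciferase luminescence as viability proxy; plate controls were DMSO only for no effect and 92 µM tetraoctylammonium bromide control for full effect; nearly all actives have a fitted effect of over 55% in size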
Method in brief: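 CellTiter-Glo luminescence after 30 min at room temperature; decrease in intracellular ATP reflects toxicity. Cells: human lymphoblastoid line, 2500/well, 24 hr compound exposure at 37 C. AC50 fitted to standard Hill equation from concentration-response.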

[10] = Cell Viability - LYMP2-006 (AID 978); details: LYMP2-006 lymphoblastoid cell viability, qHTS; series mostly up to 92.2 µM; also: % is scaled to controls: 0 for no effect and ±100 for the full control effect; nearly all actives have a fitted effect of over 60% in size
Method in brief: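 Potency values are Hill-fit AC50s for decreases in intracellular ATP (CellTiter-Glo luminescence). LYMP2-006 lymphoblastoid cells, 2500 per well, were exposed to compound in complete culture medium for 24 hr at 37 C.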

[11] = Cell Viability - LYMP2-007 (AID 979); details: LYMP2-007 lymphoblastoid cell viability; series mostly up to 92.2 µM;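 also: cells exposed to compound for 24 h before reading; 0% = DMSO only and the negative end = 92 µM tetraoctylammonium bromide; nearly all actives have a fitted effect of over 60% in size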
Method in brief: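 qHTS cytotoxicity: 2500 cells/well, 5 hr 37 C settle, compound 24 hr 37 C, CellTiter-Glo 30 min RT, luminescence. Decrease in ATP = toxicity. AC50 by standard Hill equation; tetraoctylammonium bromide positive control.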

[12] = target: Vitamin D3 receptor (Homo sapiens) (UniProt P11473); assay: qHTS assay for small molecule antagonists of vitamin D receptor signaling (AID 588541; calls by dose curve;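 also: receptor activated by calcitriol during compound treatment; % is scaled to controls: 0 for no effect and ±100 for the full control effect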); details: HEK293T VDR-UAS-bla, beta-lactamase ratio, antagonist mode; series mostly up to 76.7 µM
Method in brief: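 VDR-UAS-bla HEK293T cells (2000/well, 2% charcoal-stripped FBS) were treated with titrated compounds plus 1-alpha,25-dihydroxyvitamin D3 (50 nM or 3 nM final) for 16 h at 37 C. CCF4 beta-lactamase fluorescence was read; Hill fits gave IC50.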

[13] = target: Thyroid hormone receptor beta (Homo sapiens) (UniProt P10828); assay: qHTS assay for small molecule agonists of thyroid hormone receptor beta signaling (AID 588545; calls by dose curve); details: TR-UAS-bla GripTite HEK 293, beta-lactamase ratio, agonist mode, 18 h; series mostly up to 76.7 µM
Method in brief: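 Agonist activity was read as beta-lactamase CCF4 fluorescence (405 ex, 460/530 em), scaled between DMSO (0%) and 10 nM T3 (100%), then Hill-fitted for EC50 and efficacy. HEK 293 TR-UAS-bla cells in 2% charcoal/dextran FBS medium were exposed 18 h at 37 C.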

[14] = target: Thyroid hormone receptor beta (Homo sapiens) (UniProt P10828); assay: qHTS assay for small molecule antagonists of thyroid hormone receptor beta signaling (AID 588547; active = well fitted inhibition curve with a large enough effect in the signal ratio, with a control signal flat, not every such curve was filed as active; the % refers to the signal ratio;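 also: cells stimulated with 0.4 nM T3 agonist during compound exposure; % is scaled to controls: 0 for no effect and ±100 for the full control effect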); details: TR-UAS-bla HEK293, beta-lactamase ratio, antagonist mode, 18 h
Method in brief: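 TR-UAS-bla GripTite HEK293 cells in 2% charcoal/dextran FBS medium were preincubated 4 h at 37 C, given compound (0.59 nM to 92 uM) plus 0.4 nM T3 (final) for 18 h, then CCF4 for 2 h at RT; Hill fit gave IC50.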

[15] = target: Nuclear receptor subfamily 1 group I member 2 (Rattus norvegicus) (UniProt Q9R1A7); assay: qHTS assay for small molecule activators of the rat pregnane X receptor (rPXR) signaling pathway (AID 651751; call rule not given here; also: 0% is about no effect); details: rPXR reporter cells, luciferase (One-Glo), 24 h
[16] = qHTS assay for small molecule activators of the human pregnane X receptor (PXR) signaling pathway (AID 720659; call rule not given here; also: 0% is about no effect); details: DPX-2 HepG2 CYP3A4-luciferase, 24 h; series mostly up to 92.3 µM
[17] = Cell Viability - HepG2 (AID 433; calls by dose curve;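 also: potency is read from the fitted curve at half-maximal effect; potency for ATP loss meaning cytotoxicity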); details: qHTS
Method in brief: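 Cytotoxicity read as ATP loss (CellTiter-Glo luminescence) after 40 hr compound exposure of HepG2, 1500 cells/well, 37 °C. AC50 by Hill equation; 0% set by DMSO, 100% inhibition by 100 uM tamoxifen.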

[18] = Cell Viability - Mesenchymal (AID 546); details: mesenchymal cells viability, qHTS; series mostly up to 91.7 µM;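 also: cells exposed to compound for 40 hours before reading; 0% = DMSO only and -100% = 100 µM tamoxifen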
Method in brief: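 In this qHTS cytotoxicity format, glomerulus-derived human mesenchymal kidney cells received compound for 40 hr, then luciferase-based ATP quantitation. Concentration-response data were fitted with the Hill equation.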

[19] = Cellular Toxicity (caspase-3) H-4-II-E (AID 663); details: H-4-II-E rat hepatoma; Potency: caspase-3 activation; series mostly up to 92.2 µM;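 also: cells exposed to compound for 16 hr before readout; 0% = DMSO basal and 100% = 100 µM tamoxifen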
Method in brief: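 Caspase 3/7 activation measured in H-4-II-E cells in complete culture medium after 16 hr treatment at 37 °C, using luciferase-coupled substrate readout; AC50 values come from Hill-equation fits of normalized concentration-response data.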

[20] = target: Retinoic acid receptor RXR-alpha (Homo sapiens) (UniProt P19793); assay: qHTS assay for small molecule agonists of retinoid X receptor alpha signaling (AID 588544; calls by dose curve;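 also: 0% = DMSO basal wells and 100% = reference agonist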); details: HEK293T RXRa-UAS-bla, beta-lactamase reporter, 18 h; series mostly up to 76.7 µM
Chain of Retinoic acid receptor RXR-alpha (Homo sapiens) (P19793 whole entry, looked up): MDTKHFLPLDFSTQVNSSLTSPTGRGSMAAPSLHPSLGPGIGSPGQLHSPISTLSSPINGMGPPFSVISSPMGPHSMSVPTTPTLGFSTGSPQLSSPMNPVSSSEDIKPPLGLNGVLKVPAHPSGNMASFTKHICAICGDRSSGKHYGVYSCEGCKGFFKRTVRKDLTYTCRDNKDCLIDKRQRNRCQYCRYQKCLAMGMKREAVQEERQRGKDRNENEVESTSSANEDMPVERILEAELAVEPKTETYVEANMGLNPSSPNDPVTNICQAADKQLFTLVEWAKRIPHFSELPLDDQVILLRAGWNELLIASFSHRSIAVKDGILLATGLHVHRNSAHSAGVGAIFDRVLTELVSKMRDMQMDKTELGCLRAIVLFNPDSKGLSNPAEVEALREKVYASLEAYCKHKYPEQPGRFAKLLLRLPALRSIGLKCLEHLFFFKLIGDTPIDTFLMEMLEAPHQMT

Chain of Vitamin D3 receptor (Homo sapiens) (P11473 whole entry, looked up): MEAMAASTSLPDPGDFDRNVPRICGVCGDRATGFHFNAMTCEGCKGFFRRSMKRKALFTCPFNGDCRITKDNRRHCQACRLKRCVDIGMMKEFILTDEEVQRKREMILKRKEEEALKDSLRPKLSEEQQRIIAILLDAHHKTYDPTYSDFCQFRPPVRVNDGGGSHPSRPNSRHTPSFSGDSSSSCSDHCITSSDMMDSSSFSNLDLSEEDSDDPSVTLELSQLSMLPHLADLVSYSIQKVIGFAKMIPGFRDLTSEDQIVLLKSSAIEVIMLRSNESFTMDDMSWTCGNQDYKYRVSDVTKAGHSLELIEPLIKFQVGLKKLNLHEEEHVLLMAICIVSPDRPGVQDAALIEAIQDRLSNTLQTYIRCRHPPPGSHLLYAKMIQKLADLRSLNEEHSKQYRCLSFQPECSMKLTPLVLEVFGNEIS
Chain of Thyroid hormone receptor beta (Homo sapiens) (P10828 whole entry, looked up): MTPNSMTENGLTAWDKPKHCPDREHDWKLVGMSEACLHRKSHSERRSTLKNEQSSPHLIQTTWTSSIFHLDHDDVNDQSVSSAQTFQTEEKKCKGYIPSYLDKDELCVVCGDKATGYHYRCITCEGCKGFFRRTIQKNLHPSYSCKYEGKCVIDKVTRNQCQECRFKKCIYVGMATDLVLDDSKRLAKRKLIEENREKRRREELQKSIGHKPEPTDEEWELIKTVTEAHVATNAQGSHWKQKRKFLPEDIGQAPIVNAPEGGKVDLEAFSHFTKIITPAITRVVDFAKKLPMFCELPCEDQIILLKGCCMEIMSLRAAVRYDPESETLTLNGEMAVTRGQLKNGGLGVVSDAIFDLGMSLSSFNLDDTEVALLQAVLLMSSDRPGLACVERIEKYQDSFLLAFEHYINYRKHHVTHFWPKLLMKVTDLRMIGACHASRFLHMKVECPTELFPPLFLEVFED
Chain of Nuclear receptor subfamily 1 group I member 2 (Rattus norvegicus) (Q9R1A7 whole entry, looked up): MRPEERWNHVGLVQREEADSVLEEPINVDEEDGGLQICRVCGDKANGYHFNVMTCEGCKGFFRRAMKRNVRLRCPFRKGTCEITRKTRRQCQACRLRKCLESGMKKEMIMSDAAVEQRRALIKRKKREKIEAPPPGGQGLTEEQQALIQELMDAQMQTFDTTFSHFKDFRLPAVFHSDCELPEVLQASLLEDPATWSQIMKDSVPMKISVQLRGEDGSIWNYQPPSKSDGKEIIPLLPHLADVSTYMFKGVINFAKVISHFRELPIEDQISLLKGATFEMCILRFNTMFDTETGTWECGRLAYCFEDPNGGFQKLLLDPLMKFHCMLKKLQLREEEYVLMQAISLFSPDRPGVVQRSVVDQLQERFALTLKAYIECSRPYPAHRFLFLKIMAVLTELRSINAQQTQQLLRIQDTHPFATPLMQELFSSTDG

NNC(N)=S
inactive: Potency [1] > 92 µM | Potency [2] | outcome [3] | Potency [4] | Potency [5] | outcome [6] | Potency [7] | Potency [8] | Potency [9] | Potency [10] | Potency [11] | outcome [12] | Potency [13] | activity change % (negative = inhibition) [14] 4.76% | max response [15] 0.379% | outcome [16]

Cl/C=C/CCl
inactive: Potency [17] > 92 µM | Potency [2] | Potency [18] | outcome [3] | Potency [4] | Potency [19] | Potency [5] | outcome [6] | Potency [7] | Potency [8] | Potency [9] | Potency [10] | outcome [12] | outcome [20] | Potency [13] | activity change % (negative = inhibition) [14] -4.73% | max response [15] -4.52% | outcome [16]

CNC(=O)O/N=C/C(C)(C)S(C)=O (configuration not stated)
inactive: Potency [17] > 92 µM | Potency [2] | Potency [18] | outcome [3] | Potency [4] | Potency [5] | outcome [6] | Potency [7] | Potency [8] | Potency [9] | Potency [11] | outcome [12] | outcome [20] | activity change % (negative = inhibition) [14] 6.05% and 1.68% | max response [15] 6.61% and 1.92% | outcome [16]

OCC(Cl)CCl (configuration not stated)
inactive: Potency [1] > 92 µM | Potency [2] | Potency [18] | outcome [3] | Potency [19] | Potency [5] | Potency [7] | Potency [8] | Potency [9] | Potency [10] | Potency [11] | outcome [12] | outcome [20] | Potency [13] | activity change % (negative = inhibition) [14] -13.6% | max response [15] 2.56% | outcome [16]

Nc1cc(Cl)cc(C(=O)O)c1Cl
inactive: Potency [17] > 92 µM | Potency [1] > 92 µM | Potency [18] | outcome [3] | Potency [4] | Potency [19] | Potency [5] | Potency [7] | Potency [8] | Potency [9] | Potency [10] | Potency [11] | outcome [12] | outcome [20] | Potency [13] | activity change % (negative = inhibition) [14] -1.41% | max response [15] 3.15% and -3.28% | outcome [16]

ClCCOCCCl
inactive: Potency [1] > 92 µM | Potency [2] | Potency [18] | Potency [4] | Potency [19] | outcome [6] | Potency [8] | Potency [9] | Potency [10] | Potency [11] | outcome [20] | Potency [13] | activity change % (negative = inhibition) [14] 0.0195% | max response [15] -1.5% | outcome [16]

BrCC(Br)C1CCC(Br)C(Br)C1 (configuration not stated)
inactive: Potency [17] > 92 µM | Potency [1] > 92 µM | Potency [18] | Potency [4] | Potency [5] | outcome [6] | Potency [7] | Potency [9] | Potency [10] | Potency [13] | activity change % (negative = inhibition) [14] 5.99% | max response [15] -6.51%
